# Results taken from the supplement of paper PMC8728848.
# About 410 targets per protein were measured; listed, in parts, are those with the strongest signals and a random draw of the rest.
# B1: DC-Sign-R (Homo sapiens), Q9H2X3 (protein)
# chain: MSDSKEPRVQQLGLLEEDPTTSGIRLFPRDFQFQQIHGHKSSTGCLGHGALVLQLLSFMLLAGVLVAILVQVSKVPSSLSQEQSEQDAIYQNLTQLKAAVGELSEKSKLQEIYQELTQLKAAVGELPEKSKLQEIYQELTRLKAAVGELPEKSKLQEIYQELTRLKAAVGELPEKSKLQEIYQELTRLKAAVGELPEKSKLQEIYQELTELKAAVGELPEKSKLQEIYQELTQLKAAVGELPDQSKQQQIYQELTDLKTAFERLCRHCPKDWTFFQGNCYFMSNSQRNWHDSVTACQEVRAQLVVIKTAEEQNFLQLQTSRSNRFSWMGLSDLNQEGTWQWVDGSPLSPSFQRYWNSGEPNNSGNEDCAEFSGSGWNDNRCDVDNYWICKKPAACFRDE
# What was measured:
# Assay in all cases: glycan array binding signal (z-score within array); higher = stronger binding
# Settings in all cases: glycan notation: IUPAC condensed, linker removed
# [1] = biological target: Fuc(a1-2)Gal(b1-3)GalNAc(b1-4)[Neu5Ac(a2-3)]Gal(b1-4)Glc
# Procedure, shortened: (§1)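 The Consortium for Functional Glycomics database supplied 3228 glycan arrays, of which those lacking an available protein sequence were dropped. The binding signal, a within-array Z-score, was averaged across arrays of the same protein sequence and across linkers. Negative scores can be read as non-binding.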
# [2] = biological target: Fuc(a1-2)Gal(b1-4)GlcNAc(b1-2)Man
# Procedure, shortened: as §1
# [3] = biological target: Fuc(a1-2)Gal(b1-4)GlcNAc(b1-2)[Fuc(a1-2)Gal(b1-4)GlcNAc(b1-4)]Man(a1-3)[Fuc(a1-2)Gal(b1-4)GlcNAc(b1-2)Man(a1-6)]Man(b1-4)GlcNAc(b1-4)GlcNAc
# Procedure, shortened: as §1
# [4] = biological target: Fuc(a1-2)Gal(b1-4)GlcNAc(b1-6)GalNAc
# Procedure, shortened: as §1
# [5] = biological target: Fuc(a1-2)Gal(b1-4)[Fuc(a1-3)]GlcNAc(b1-3)Gal(b1-4)[Fuc(a1-3)]GlcNAc(b1-3)Gal(b1-4)[Fuc(a1-3)]GlcNAc
# Procedure, shortened: as §1
# Fuc(a1-2)Gal6S(b1-4)Glc = biological target: Fuc(a1-2)Gal6S(b1-4)Glc
# Procedure, shortened: as §1
# [6] = biological target: Fuc(a1-2)[Gal(a1-3)]Gal(b1-4)[Fuc(a1-3)]GlcNAc
# Procedure, shortened: as §1
# [7] = biological target: Fuc(a1-2)[GalNAc(a1-3)]Gal(b1-3)GalNAc(a1-3)[Fuc(a1-2)]Gal(b1-4)GlcNAc
# Procedure, shortened: as §1
# [8] = biological target: Fuc(a1-2)[GalNAc(a1-3)]Gal(b1-4)GlcNAc(b1-2)Man(a1-3)[Fuc(a1-2)[GalNAc(a1-3)]Gal(b1-4)GlcNAc(b1-2)Man(a1-6)]Man(b1-4)GlcNAc(b1-4)GlcNAc
# Procedure, shortened: as §1
# [9] = biological target: Fuc(a1-3)[Gal(b1-4)]GlcNAc(b1-3)Gal(b1-4)[Fuc(a1-3)]GlcNAc(b1-3)Gal(b1-4)[Fuc(a1-3)]GlcNAc
# Procedure, shortened: as §1
# Gal(a1-3)Gal(b1-4)Glc = biological target: Gal(a1-3)Gal(b1-4)Glc
# Procedure, shortened: as §1
# [10] = biological target: Gal(a1-4)Gal(b1-3)GlcNAc(b1-2)Man(a1-3)[Gal(a1-4)Gal(b1-3)GlcNAc(b1-2)Man(a1-6)]Man(b1-4)GlcNAc(b1-4)GlcNAc
# Procedure, shortened: as §1
# [11] = biological target: Gal(a1-4)Gal(b1-4)GlcNAc(b1-2)Man(a1-3)[Gal(a1-4)Gal(b1-4)GlcNAc(b1-2)Man(a1-6)]Man(b1-4)GlcNAc(b1-4)GlcNAc
# Procedure, shortened: as §1
# Gal(a1-6)Glc = biological target: Gal(a1-6)Glc
# Procedure, shortened: as §1
# [12] = biological target: Gal(b1-3)GalNAc(a1-3)[Fuc(a1-2)]Gal(b1-4)GlcNAc
# Procedure, shortened: as §1
# [13] = biological target: Gal(b1-3)GlcNAc(b1-3)Gal(b1-4)GlcNAc(b1-3)Gal(b1-4)GlcNAc(b1-2)[Gal(b1-3)GlcNAc(b1-3)Gal(b1-4)GlcNAc(b1-3)Gal(b1-4)GlcNAc(b1-6)]Man(a1-6)[Gal(b1-3)GlcNAc(b1-3)Gal(b1-4)GlcNAc(b1-3)Gal(b1-4)GlcNAc(b1-2)Man(a1-3)]Man(b1-4)GlcNAc(b1-4)[Fuc(a1-6)]GlcNAc
# Procedure, shortened: as §1
# [14] = biological target: Gal(b1-3)GlcNAc(b1-3)Gal(b1-4)GlcNAc(b1-6)[Gal(b1-3)GlcNAc(b1-3)]Gal(b1-4)Glc
# Procedure, shortened: as §1
# [15] = biological target: Gal(b1-4)GlcNAc(b1-2)Man(a1-6)[Man(a1-3)]Man(b1-4)GlcNAc(b1-4)GlcNAc
# Procedure, shortened: as §1
# [16] = biological target: Gal(b1-4)GlcNAc(b1-2)[Gal(b1-4)GlcNAc(b1-6)]Man(a1-6)[Gal(b1-4)GlcNAc(b1-2)Man(a1-3)]Man(b1-4)GlcNAc(b1-4)GlcNAc
# Procedure, shortened: as §1
# [17] = biological target: Gal(b1-4)GlcNAc(b1-3)Gal(b1-4)GlcNAc(b1-2)[Gal(b1-4)GlcNAc(b1-3)Gal(b1-4)GlcNAc(b1-6)]Man(a1-6)[Gal(b1-4)GlcNAc(b1-3)Gal(b1-4)GlcNAc(b1-2)Man(a1-3)]Man(b1-4)GlcNAc(b1-4)GlcNAc
# Procedure, shortened: as §1
# [18] = biological target: Gal(b1-4)GlcNAc(b1-3)Gal(b1-4)GlcNAc(b1-3)[Gal(b1-4)GlcNAc(b1-3)Gal(b1-4)GlcNAc(b1-6)]GalNAc
# Procedure, shortened: as §1
# Gal6S(b1-4)Glc = biological target: Gal6S(b1-4)Glc
# Procedure, shortened: as §1
# [19] = biological target: GalNAc3S(b1-4)[Fuc(a1-3)]GlcNAc
# Procedure, shortened: as §1
# [20] = biological target: GlcNAc(b1-2)[GlcNAc(b1-4)]Man(a1-3)[GlcNAc(b1-4)][GlcNAc(b1-2)Man(a1-6)]Man(b1-4)GlcNAc(b1-4)GlcNAc
# Procedure, shortened: as §1
# [21] = biological target: GlcNAc(b1-3)Gal(b1-4)GlcNAc(b1-2)Man(a1-3)[GlcNAc(b1-3)Gal(b1-4)GlcNAc(b1-2)Man(a1-6)]Man(b1-4)GlcNAc(b1-4)[Fuc(a1-6)]GlcNAc
# Procedure, shortened: as §1
# [22] = biological target: GlcNAc(b1-3)Gal(b1-4)GlcNAc(b1-2)[GlcNAc(b1-3)Gal(b1-4)GlcNAc(b1-6)]Man(a1-6)[GlcNAc(b1-3)Gal(b1-4)GlcNAc(b1-2)Man(a1-3)]Man(b1-4)GlcNAc(b1-4)GlcNAc
# Procedure, shortened: as §1
# [23] = biological target: Man(a1-2)Man(a1-6)[Man(a1-3)]Man(a1-6)[Man(a1-2)Man(a1-2)Man(a1-3)]Man(b1-4)GlcNAc(b1-4)GlcNAc
# Procedure, shortened: as §1
# Man(a1-3)[Man(a1-6)]Man = biological target: Man(a1-3)[Man(a1-6)]Man
# Procedure, shortened: as §1
# MurNAc(b1-4)GlcNAc = biological target: MurNAc(b1-4)GlcNAc
# Procedure, shortened: as §1
# [24] = biological target: Neu5Ac(a2-3)Gal(b1-3)[Fuc(a1-4)]GlcNAc(b1-3)Gal(b1-4)[Fuc(a1-3)]GlcNAc
# Procedure, shortened: as §1
# [25] = biological target: Neu5Ac(a2-3)Gal(b1-3)[GlcNAc(b1-6)]GalNAc
# Procedure, shortened: as §1
# [26] = biological target: Neu5Ac(a2-3)Gal(b1-4)GlcNAc(b1-3)Gal(b1-4)GlcNAc(b1-2)Man(a1-3)[Neu5Ac(a2-3)Gal(b1-4)GlcNAc(b1-3)Gal(b1-4)GlcNAc(b1-2)Man(a1-6)]Man(b1-4)GlcNAc(b1-4)GlcNAc
# Procedure, shortened: as §1
# [27] = biological target: Neu5Ac(a2-3)Gal(b1-4)GlcNAc(b1-3)Gal(b1-4)GlcNAc(b1-3)GalNAc
# Procedure, shortened: as §1
# [28] = biological target: Neu5Ac(a2-3)Gal(b1-4)GlcNAc6S
# Procedure, shortened: as §1
# [29] = biological target: Neu5Ac(a2-3)Gal(b1-4)[Fuc(a1-3)]GlcNAc6S
# Procedure, shortened: as §1
# [30] = biological target: Neu5Ac(a2-3)Gal6S(b1-4)GlcNAc
# Procedure, shortened: as §1
# [31] = biological target: Neu5Ac(a2-3)[Neu5Ac(a2-6)]GalNAc
# Procedure, shortened: as §1
# [32] = biological target: Neu5Ac(a2-6)Gal(b1-4)GlcNAc(b1-2)Man(a1-3)[Neu5Ac(a2-6)Gal(b1-4)GlcNAc(b1-2)Man(a1-6)]Man(b1-4)GlcNAc(b1-4)[Fuc(a1-6)]GlcNAc
# Procedure, shortened: as §1
# [33] = biological target: Neu5Ac(a2-6)Gal(b1-4)GlcNAc(b1-2)[Neu5Ac(a2-6)Gal(b1-4)GlcNAc(b1-4)]Man(a1-3)[GlcNAc(b1-4)][Neu5Ac(a2-6)Gal(b1-4)GlcNAc(b1-2)[Neu5Ac(a2-6)Gal(b1-4)GlcNAc(b1-6)]Man(a1-6)]Man(b1-4)GlcNAc(b1-4)GlcNAc
# Procedure, shortened: as §1
# [34] = biological target: Neu5Ac(a2-6)Gal(b1-4)GlcNAc(b1-3)Gal(b1-4)GlcNAc
# Procedure, shortened: as §1
# [35] = biological target: Neu5Ac(a2-6)Gal(b1-4)GlcNAc(b1-3)Gal(b1-4)GlcNAc(b1-2)Man(a1-3)[Neu5Ac(a2-6)Gal(b1-4)GlcNAc(b1-3)Gal(b1-4)GlcNAc(b1-2)Man(a1-6)]GalNAc
# Procedure, shortened: as §1
# [36] = biological target: Neu5Ac(a2-6)Gal(b1-4)GlcNAc(b1-3)Gal(b1-4)GlcNAc(b1-3)Gal(b1-4)GlcNAc(b1-2)Man(a1-3)[Neu5Ac(a2-6)Gal(b1-4)GlcNAc(b1-3)Gal(b1-4)GlcNAc(b1-3)Gal(b1-4)GlcNAc(b1-2)Man(a1-6)]GalNAc
# Procedure, shortened: as §1
# [37] = biological target: Neu5Ac(b2-6)Gal(b1-4)GlcNAc
# Procedure, shortened: as §1
# [38] = biological target: Neu5Gc(a2-8)Neu5Gc(a2-3)Gal(b1-4)GlcNAc(b1-3)Gal(b1-4)GlcNAc
# Procedure, shortened: as §1
binder,measurement,setting,value
B1,glycan array binding signal (z-score),[1],-0.074
same,glycan array binding signal (z-score),[2],1.11
same,glycan array binding signal (z-score),[3],-0.8
same,glycan array binding signal (z-score),[4],-0.508
same,glycan array binding signal (z-score),[5],-0.308
same,glycan array binding signal (z-score),Fuc(a1-2)Gal6S(b1-4)Glc,-0.528
same,glycan array binding signal (z-score),[6],0.112
same,glycan array binding signal (z-score),[7],-0.817
same,glycan array binding signal (z-score),[8],-0.72
same,glycan array binding signal (z-score),[9],-0.384
same,glycan array binding signal (z-score),Gal(a1-3)Gal(b1-4)Glc,-0.655
same,glycan array binding signal (z-score),[10],-0.125
same,glycan array binding signal (z-score),[11],-0.683
same,glycan array binding signal (z-score),Gal(a1-6)Glc,-0.326
same,glycan array binding signal (z-score),[12],1.15
same,glycan array binding signal (z-score),[13],2.5
same,glycan array binding signal (z-score),[14],-0.833
same,glycan array binding signal (z-score),[15],3
same,glycan array binding signal (z-score),[16],-0.33
same,glycan array binding signal (z-score),[17],3.03
same,glycan array binding signal (z-score),[18],0.59
same,glycan array binding signal (z-score),Gal6S(b1-4)Glc,-0.744
same,glycan array binding signal (z-score),[19],-0.794
same,glycan array binding signal (z-score),[20],2.91
same,glycan array binding signal (z-score),[21],0.094
same,glycan array binding signal (z-score),[22],2.48
same,glycan array binding signal (z-score),[23],-0.019
same,glycan array binding signal (z-score),Man(a1-3)[Man(a1-6)]Man,-0.857
same,glycan array binding signal (z-score),MurNAc(b1-4)GlcNAc,0.448
same,glycan array binding signal (z-score),[24],-0.503
same,glycan array binding signal (z-score),[25],2.7
same,glycan array binding signal (z-score),[26],1.11
same,glycan array binding signal (z-score),[27],2.49
same,glycan array binding signal (z-score),[28],-0.795
same,glycan array binding signal (z-score),[29],-0.531
same,glycan array binding signal (z-score),[30],-0.255
same,glycan array binding signal (z-score),[31],0.964
same,glycan array binding signal (z-score),[32],-0.156
same,glycan array binding signal (z-score),[33],3.11
same,glycan array binding signal (z-score),[34],-0.464
same,glycan array binding signal (z-score),[35],4.44
same,glycan array binding signal (z-score),[36],2.81
same,glycan array binding signal (z-score),[37],3.63
same,glycan array binding signal (z-score),[38],1.55
